# In PubChem BioAssay (EPA / NIEHS):
# Inconclusive results are not listed. Activity calls are given as the source filed them. Rule for the calls: active = hit-call score of the fitted dose curve at least 0.9, where 1 is the maximum; inconclusive = response in the unintended direction; inactive = score below 0.9.
# What was measured:
# Adra2b (gene 24174) = Adra2b (gene 24174) (UniProt P19328); assay: NVS_GPCR_rmAdra2B: NovaScreen (NVS) G Protein-Coupled Receptor Assay for hybird cells Adrenergic, Alpha 2B Receptor (Adra2B) (AID 2283306)
# In short: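 Radioligand filter-binding assay on membrane proteins from neuroglioma/blastoma hybrid cells (rodent), 1 h after dosing; scintillation counting, loss of signal vs DMSO. Primary screen in duplicate at 25 uM, actives then run in concentration series.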
# [1] = biological target: Sodium channel protein type 1 subunit alpha (Rattus norvegicus) (UniProt P04774); assay: NVS_IC_rNaCh_site2: NovaScreen (NVS) Ion Channel Assay for rat Sodium Channel, Site 2 (NaCh) (AID 2283322);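 note: hit means loss of radioligand binding signal relative to DMSO so AC50 marks displacement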
# In short: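 Membranes: rat forebrain. Format: competitive radioligand displacement, filter separation, scintillation readout, 1 h exposure. Primary screen in duplicate at 25 uM; actives retested in concentration series.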
# [2] = biological target: rat Glutamate, NMDA Agonist Site (GluNMDA), Grin1 (gene 24408) (UniProt P35439); assay: NVS_LGIC_rGluNMDA_Agonist: NovaScreen (NVS) Ligand-Gated Ion Channel Assay for rat Glutamate, NMDA Agonist Site (GluNMDA) (AID 2283327)
# In short: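 Rat forebrain membranes, radioligand binding in the agonist-site protocol; 1 h after dosing; filter-based scintillation counting. Single-concentration duplicate screen at 25 uM, then concentration-response up to 50 uM for actives; gain-of-signal vs DMSO.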
# [3] = biological target: rat Somatostatin Receptor (SST), Sstr1 (gene 25033) (UniProt P28646); assay: NVS_GPCR_rSST: NovaScreen (NVS) G Protein-Coupled Receptor Assay for rat Somatostatin Receptor (SST) (AID 2283314)
# In short: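 Rat forebrain membranes; radioligand displacement read by filter-based scintillation counting 1 h after dosing. Primary screen in duplicate at 25 uM. Actives (e.g., 30% inhibition) were rerun as concentration-response to 50 uM max and fitted against DMSO.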
# [4] = NVS_IC_rCaDHPRCh_L: NovaScreen (NVS) Ion Channel Assay for rat Calcium Channel, Type L, Dihydropyridine Site (CaDHPRCh_L) (AID 2283320)
# In short: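 Radioligand binding to dihydropyridine site on rat cortical membranes, filter-based scintillation counting, 1 h after dosing. Screened in duplicate at 25 uM; actives rerun in concentration-response up to 50 uM. Loss of signal versus DMSO baseline.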
# [5] = biological target: rat Neurokinin-3 Receptor (NK3), Tacr3 (gene 24808) (UniProt P16177); assay: NVS_GPCR_rNK3: NovaScreen (NVS) G Protein-Coupled Receptor Assay for rat Neurokinin-3 Receptor (NK3) (AID 2283310)
# In short: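 Rat cortical membranes; radioligand binding with filtration and scintillation counting, 2 h after dosing. Primary screen in duplicate at 25 uM, then concentration-response up to 50 uM; loss of binding signal relative to DMSO.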
# [6] = biological target: rat Neonicotinoid receptor (NNR), Chrna7 (gene 25302) (UniProt Q05941); assay: NVS_LGIC_rNNR_BungSens: NovaScreen (NVS) Ligand-Gated Ion Channel Assay for rat Neonicotinoid receptor (NNR) (AID 2283315)
# In short: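 Radioligand displacement binding on rat cortical membranes, 2.5 h incubation, filtration and scintillation counting. Loss of specific binding fitted relative to DMSO.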
# [7] = biological target: rat Opioid Receptor, Non-selective Sodium (Na+) Binding, Oprm1 (gene 25601) (UniProt P33535); assay: NVS_GPCR_rOpiate_NonSelectiveNa: NovaScreen (NVS) G Protein-Coupled Receptor Assay for rat Opioid Receptor, Non-selective Sodium (Na+) Binding (AID 2283311)
# In short: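 Rat forebrain membranes, radioligand displacement with filter scintillation counting, 1.5 h incubation. Screened in duplicate at 25 µM; hits then run in concentration-response up to 50 µM; loss of binding fitted versus DMSO.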
# [8] = biological target: rat Opioid Receptor, Non-selective Binding, Oprm1 (gene 25601) (UniProt P33535); assay: NVS_GPCR_rOpiate_NonSelective: NovaScreen (NVS) G Protein-Coupled Receptor Assay for rat Opioid Receptor, Non-selective Binding (AID 2283318)
# In short: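 Rat forebrain membranes, cell-free radioligand binding with filter-based scintillation counting, read 1.5 h after dosing. Primary screen in duplicate at 25 uM; actives retested in concentration series. Loss of signal versus DMSO baseline scored.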
# [9] = biological target: human Peripheral-type Benzodiazepine Receptor (PBR), TSPO (gene 706) (UniProt P30536); assay: NVS_MP_hPBR: NovaScreen (NVS) Membrane Protein Assay for human Peripheral-type Benzodiazepine Receptor (PBR) (AID 2283331);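 note: hits reduce radioligand binding relative to DMSO baseline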
# In short: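 Human colonic cell membranes were incubated with test chemical for 1 hour; radioligand binding was measured by filter-based scintillation counting. Primary screen ran in duplicate at 25 uM, with actives followed in concentration series; loss of signal versus DMSO baseline.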
# [10] = biological target: rat Vasopressin 1 Receptor (V1), Avpr1a (gene 25107) (UniProt P30560); assay: NVS_GPCR_rV1: NovaScreen (NVS) G Protein-Coupled Receptor Assay for rat Vasopressin 1 Receptor (V1) (AID 2283316)
# In short: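 Radioligand binding on rat liver membranes, 1.5 h incubation, filter-based scintillation counting. Single 25 uM screen in duplicate; chemicals meeting threshold (e.g. 30% inhibition) run in concentration-response up to 50 uM.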
# [11] = biological target: human Constitutive Androstane Receptor (CAR), NR1I3 (gene 9970) (UniProt Q14994); assay: NVS_NR_hCAR_Agonist: NovaScreen (NVS) Nuclear Receptor Binding Assay for human Constitutive Androstane Receptor Agonism (CAR) (AID 2283328)
# In short: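 Cell-free TR-FRET binding readout with extracted human CAR protein, read 1 h after dosing. Gain of signal fitted against DMSO baseline. Single-concentration duplicates at 25 uM, then concentration-response up to 50 uM for actives.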
# [12] = biological target: rat Neurokinin-1 Receptor (NK1), Tacr1 (gene 24807) (UniProt P14600); assay: NVS_GPCR_rNK1: NovaScreen (NVS) G Protein-Coupled Receptor Assay for rat Neurokinin-1 Receptor (NK1) (AID 2283309)
# In short: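 Rat submaxillary gland membranes; radioligand displacement read by filter-based scintillation counting after 1 h. Primary screen in duplicate at 25 uM; actives retested in concentration series; loss of binding fitted versus DMSO.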
# [13] = biological target: Metabotropic glutamate receptor 1 (Rattus norvegicus) (UniProt P23385); assay: NVS_GPCR_rmMGluR1: NovaScreen (NVS) G Protein-Coupled Receptor Assay for rat Glutamate Metabotropic Receptor 1 (MGluR1) (AID 2283305)
# In short: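 Rat cerebellum membrane preparation, radioligand displacement binding read by filter-based scintillation counting 1 hour after dosing. Initial duplicate single-point screen at 25 uM, then concentration-response up to 50 uM; loss of signal versus DMSO baseline scored.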
# [14] = biological target: human Serotonin, 5-Hydroxytryptamine Receptor 3 (5HT3), HTR3A (gene 3359) (UniProt P46098); assay: NVS_LGIC_h5HT3: NovaScreen (NVS) Ligand-Gated Ion Channel Assay for human Serotonin, 5-Hydroxytryptamine Receptor 3 (5HT3) (AID 2283325)
# In short: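 Radioligand displacement binding to human 5-HT3 from HEK293 membranes, read by filter-based scintillation counting after 1 h. Screen at 25 uM in duplicate; chemicals passing threshold were retested in concentration-response up to 50 uM.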
# [15] = biological target: rat Glutamate, AMPA Site (AMPA), Gria1 (gene 50592) (UniProt P19490); assay: NVS_LGIC_rAMPA: NovaScreen (NVS) Ligand-Gated Ion Channel Assay for rat Glutamate, AMPA Site (AMPA) (AID 2283324)
# In short: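 Rat forebrain membranes; radioligand binding read 1 h after dosing by filtration and scintillation counting. Duplicate single-point screen at 25 uM, then concentration-response to 50 uM for threshold hits (e.g. 30% inhibition); loss of signal vs DMSO.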
# [16] = biological target: rat Thyrotropin Releasing Hormone Receptor (TRH), Trhr (gene 25570) (UniProt Q01717); assay: NVS_GPCR_rTRH: NovaScreen (NVS) G Protein-Coupled Receptor Assay for rat Thyrotropin Releasing Hormone Receptor (TRH) (AID 2283329);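 note: hit means lower bound tracer signal versus DMSO baseline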
# In short: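 Rat forebrain membrane prep, radioligand displacement, filter scintillation readout at 4 h. Single conc 25 uM, duplicate; actives retested as concentration series. DMSO = negative control/baseline.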
# NCBI gene 24521 = assay: NVS_IC_rKATPCh: NovaScreen (NVS) Ion Channel Assay for rat Potassium Channel, ATP-Sensitive (KATPCh) (AID 2283319)
# In short: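 Rat cortical membranes; radioligand binding at ATP-sensitive K channel site, filter-based scintillation counting 2 h after dosing. Single-point duplicate screen at 25 uM, hits rerun in concentration-response up to 50 uM; loss of signal versus DMSO.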
# [17] = biological target: bovine Gamma-Aminobutyric Acid Type A Receptor BDZ, alpha 5 site (GABARa5), GABRA5 (gene 523515) (UniProt Q08E50); assay: NVS_LGIC_bGABARa5: NovaScreen (NVS) Ligand-Gated Ion Channel Assay for bovine Gamma-Aminobutyric Acid Type A Receptor BDZ, alpha 5 site (GABARa5) (AID 2283323)
# In short: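 Radioligand competitive displacement binding on bovine hippocampal membranes, read 1 hr after dosing by filter-based scintillation counting. Primary screen at 25 uM in duplicate; actives (e.g. ≥30% inhibition) then run in concentration-response up to 50 uM.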
# [18] = biological target: rat Gamma-Aminobutyric Acid Type A Receptor, Non-Selective (GABAR-NonSelective), Gabra1 (gene 29705) (UniProt P62813); assay: NVS_LGIC_rGABAR_NonSelective: NovaScreen (NVS) Ligand-Gated Ion Channel Assay for rat Gamma-Aminobutyric Acid Type A Receptor, Non-Selective (GABAR-NonSelective) (AID 2283326)
# In short: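 Radioligand displacement on rat whole-brain extract, 1 h, filter scintillation readout; signal loss fitted versus DMSO. Primary screen in duplicate at 25 uM; hits (e.g. ≥30% inhibition) retested in concentration-response up to 50 uM.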
# Chain of rat Opioid Receptor, Non-selective Sodium (Na+) Binding, Oprm1 (gene 25601) (P33535 whole entry, looked up): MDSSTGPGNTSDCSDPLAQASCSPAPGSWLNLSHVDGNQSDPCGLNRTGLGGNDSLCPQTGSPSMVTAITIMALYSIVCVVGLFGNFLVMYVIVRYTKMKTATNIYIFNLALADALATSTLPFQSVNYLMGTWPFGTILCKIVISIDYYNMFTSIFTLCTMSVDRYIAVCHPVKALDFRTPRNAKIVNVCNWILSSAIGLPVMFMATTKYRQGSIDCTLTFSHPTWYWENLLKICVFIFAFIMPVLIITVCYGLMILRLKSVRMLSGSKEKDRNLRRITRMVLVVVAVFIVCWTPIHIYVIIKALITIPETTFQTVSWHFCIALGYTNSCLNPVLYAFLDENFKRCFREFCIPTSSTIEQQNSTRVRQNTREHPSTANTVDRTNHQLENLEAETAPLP
# Chain of rat Opioid Receptor, Non-selective Binding, Oprm1 (gene 25601) (P33535 whole entry, looked up): as above
# Chain of Adra2b (gene 24174) (P19328 whole entry, looked up): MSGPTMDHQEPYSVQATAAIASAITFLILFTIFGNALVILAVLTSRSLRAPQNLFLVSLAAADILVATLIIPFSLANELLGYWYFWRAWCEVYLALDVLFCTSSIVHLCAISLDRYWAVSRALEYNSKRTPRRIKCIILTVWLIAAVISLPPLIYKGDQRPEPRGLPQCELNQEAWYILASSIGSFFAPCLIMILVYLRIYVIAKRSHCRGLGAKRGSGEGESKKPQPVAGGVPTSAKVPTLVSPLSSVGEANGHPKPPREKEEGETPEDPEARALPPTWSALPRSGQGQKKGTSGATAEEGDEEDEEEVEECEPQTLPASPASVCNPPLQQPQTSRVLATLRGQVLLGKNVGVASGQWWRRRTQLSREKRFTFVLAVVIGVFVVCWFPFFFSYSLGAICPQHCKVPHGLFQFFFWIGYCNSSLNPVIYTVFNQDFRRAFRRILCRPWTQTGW
# Chain of human Serotonin, 5-Hydroxytryptamine Receptor 3 (5HT3), HTR3A (gene 3359) (P46098 whole entry, looked up): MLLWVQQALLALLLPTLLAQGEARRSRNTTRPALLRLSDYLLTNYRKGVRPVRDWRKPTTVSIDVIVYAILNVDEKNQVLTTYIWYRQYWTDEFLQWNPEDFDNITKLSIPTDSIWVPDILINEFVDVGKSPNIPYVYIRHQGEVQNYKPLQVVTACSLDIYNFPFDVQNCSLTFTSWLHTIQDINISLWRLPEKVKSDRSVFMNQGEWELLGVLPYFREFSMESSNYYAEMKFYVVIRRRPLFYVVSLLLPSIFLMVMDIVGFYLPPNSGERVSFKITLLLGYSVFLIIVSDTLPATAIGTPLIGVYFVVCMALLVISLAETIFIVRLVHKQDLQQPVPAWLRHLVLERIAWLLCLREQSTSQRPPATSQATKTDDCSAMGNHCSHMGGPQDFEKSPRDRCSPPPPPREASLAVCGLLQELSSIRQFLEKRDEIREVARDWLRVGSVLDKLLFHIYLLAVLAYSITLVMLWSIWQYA
# Chain of human Peripheral-type Benzodiazepine Receptor (PBR), TSPO (gene 706) (P30536 whole entry, looked up): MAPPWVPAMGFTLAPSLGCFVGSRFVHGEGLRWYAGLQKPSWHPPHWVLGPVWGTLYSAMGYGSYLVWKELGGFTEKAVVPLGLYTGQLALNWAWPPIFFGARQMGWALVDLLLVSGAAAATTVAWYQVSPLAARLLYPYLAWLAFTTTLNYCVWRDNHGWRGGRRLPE
# Chain of rat Neurokinin-1 Receptor (NK1), Tacr1 (gene 24807) (P14600 whole entry, looked up): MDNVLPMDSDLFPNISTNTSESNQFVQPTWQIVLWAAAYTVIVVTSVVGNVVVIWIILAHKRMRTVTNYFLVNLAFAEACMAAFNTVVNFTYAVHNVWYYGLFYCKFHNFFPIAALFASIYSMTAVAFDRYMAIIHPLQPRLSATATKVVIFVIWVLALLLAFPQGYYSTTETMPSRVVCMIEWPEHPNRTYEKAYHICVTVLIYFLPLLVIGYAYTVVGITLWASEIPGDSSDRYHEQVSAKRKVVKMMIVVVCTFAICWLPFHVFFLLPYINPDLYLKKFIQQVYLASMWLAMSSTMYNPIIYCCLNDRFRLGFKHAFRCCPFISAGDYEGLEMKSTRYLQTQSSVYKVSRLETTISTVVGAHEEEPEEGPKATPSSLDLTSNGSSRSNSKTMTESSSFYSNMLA
# Chain of human Constitutive Androstane Receptor (CAR), NR1I3 (gene 9970) (Q14994 whole entry, looked up): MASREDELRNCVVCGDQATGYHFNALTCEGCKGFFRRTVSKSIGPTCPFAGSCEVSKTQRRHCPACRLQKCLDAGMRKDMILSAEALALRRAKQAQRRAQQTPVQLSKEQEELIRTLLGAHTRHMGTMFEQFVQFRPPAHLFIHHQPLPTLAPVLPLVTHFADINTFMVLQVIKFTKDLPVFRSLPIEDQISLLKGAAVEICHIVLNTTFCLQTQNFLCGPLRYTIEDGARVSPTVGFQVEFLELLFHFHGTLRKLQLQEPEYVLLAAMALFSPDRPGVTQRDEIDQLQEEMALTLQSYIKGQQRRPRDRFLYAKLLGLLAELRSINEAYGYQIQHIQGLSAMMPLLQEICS
# Chain of rat Neonicotinoid receptor (NNR), Chrna7 (gene 25302) (Q05941 whole entry, looked up): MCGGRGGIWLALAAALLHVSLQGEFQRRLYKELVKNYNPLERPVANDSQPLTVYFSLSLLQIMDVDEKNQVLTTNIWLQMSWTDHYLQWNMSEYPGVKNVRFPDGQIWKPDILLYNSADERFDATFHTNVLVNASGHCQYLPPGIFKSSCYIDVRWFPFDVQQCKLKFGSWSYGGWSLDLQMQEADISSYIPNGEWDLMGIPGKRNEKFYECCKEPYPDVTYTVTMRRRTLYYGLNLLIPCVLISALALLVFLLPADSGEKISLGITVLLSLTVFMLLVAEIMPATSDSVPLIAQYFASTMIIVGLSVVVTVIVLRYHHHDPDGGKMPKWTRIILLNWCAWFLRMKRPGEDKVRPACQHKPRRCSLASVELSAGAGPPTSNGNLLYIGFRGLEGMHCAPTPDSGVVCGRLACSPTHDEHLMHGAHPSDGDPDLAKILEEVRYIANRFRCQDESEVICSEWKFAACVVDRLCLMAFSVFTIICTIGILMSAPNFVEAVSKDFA
# Chain of rat Somatostatin Receptor (SST), Sstr1 (gene 25033) (P28646 whole entry, looked up): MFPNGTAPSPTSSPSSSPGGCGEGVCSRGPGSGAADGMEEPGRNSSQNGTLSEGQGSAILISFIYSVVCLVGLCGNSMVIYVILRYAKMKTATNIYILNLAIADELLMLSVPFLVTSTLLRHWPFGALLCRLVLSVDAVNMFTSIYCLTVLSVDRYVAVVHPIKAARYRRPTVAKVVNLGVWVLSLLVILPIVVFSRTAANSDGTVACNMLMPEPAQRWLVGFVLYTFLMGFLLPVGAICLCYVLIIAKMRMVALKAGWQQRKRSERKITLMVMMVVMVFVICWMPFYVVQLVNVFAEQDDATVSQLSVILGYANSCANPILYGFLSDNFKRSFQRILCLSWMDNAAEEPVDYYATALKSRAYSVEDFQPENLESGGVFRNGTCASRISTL
# Chain of Metabotropic glutamate receptor 1 (Rattus norvegicus) (P23385 whole entry, looked up): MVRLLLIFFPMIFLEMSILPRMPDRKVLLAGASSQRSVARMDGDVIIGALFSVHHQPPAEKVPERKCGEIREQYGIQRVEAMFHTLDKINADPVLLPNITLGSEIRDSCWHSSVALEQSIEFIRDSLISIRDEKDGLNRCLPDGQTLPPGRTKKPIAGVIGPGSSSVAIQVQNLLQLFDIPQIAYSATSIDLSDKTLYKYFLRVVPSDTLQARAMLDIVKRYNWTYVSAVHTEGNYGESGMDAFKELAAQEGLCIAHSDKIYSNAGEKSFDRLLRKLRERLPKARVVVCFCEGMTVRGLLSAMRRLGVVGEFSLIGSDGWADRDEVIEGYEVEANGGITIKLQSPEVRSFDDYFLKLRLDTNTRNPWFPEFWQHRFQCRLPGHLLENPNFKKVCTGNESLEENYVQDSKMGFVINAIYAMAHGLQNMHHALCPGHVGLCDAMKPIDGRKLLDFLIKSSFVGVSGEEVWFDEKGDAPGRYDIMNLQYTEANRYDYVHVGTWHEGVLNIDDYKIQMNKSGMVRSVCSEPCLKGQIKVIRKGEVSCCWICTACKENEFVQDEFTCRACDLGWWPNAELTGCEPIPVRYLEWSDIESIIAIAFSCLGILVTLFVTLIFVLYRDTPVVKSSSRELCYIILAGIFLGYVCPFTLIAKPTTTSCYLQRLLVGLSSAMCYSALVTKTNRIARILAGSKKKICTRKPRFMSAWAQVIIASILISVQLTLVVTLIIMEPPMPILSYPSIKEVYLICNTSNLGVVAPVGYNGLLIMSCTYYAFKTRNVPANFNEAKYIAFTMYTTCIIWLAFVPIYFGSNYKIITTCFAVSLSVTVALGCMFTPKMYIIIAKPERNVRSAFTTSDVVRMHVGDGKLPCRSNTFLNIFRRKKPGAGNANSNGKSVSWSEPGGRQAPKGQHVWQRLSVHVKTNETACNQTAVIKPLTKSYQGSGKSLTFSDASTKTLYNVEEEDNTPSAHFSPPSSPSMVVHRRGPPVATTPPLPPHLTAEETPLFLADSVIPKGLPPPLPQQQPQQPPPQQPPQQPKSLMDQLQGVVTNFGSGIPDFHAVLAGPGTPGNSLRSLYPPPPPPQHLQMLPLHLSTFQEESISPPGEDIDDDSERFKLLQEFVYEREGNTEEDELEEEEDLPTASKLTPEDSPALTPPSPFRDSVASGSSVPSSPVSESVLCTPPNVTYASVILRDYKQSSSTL
smiles,measurement,setting,value
CCCCC(CC)COC(=O)CC(C(=O)OCC(CC)CCCC)S(=O)(=O)O (centres undefined),AC50,Adra2b (gene 24174),22.4 µM (active)
same,outcome,[1],inactive
same,AC50,[2],38.3 µM (active)
Cc1cc(=O)[nH]c(=S)[nH]1,AC50,[3],13.2 µM (active)
same,outcome,[4],inactive
CCc1c(C(=O)NN2CCCCC2)nn(-c2ccc(Cl)cc2Cl)c1-c1ccc(Br)cc1,outcome,[5],inactive
same,outcome,[4],inactive
same,AC50,[1],11.5 µM (active)
Cc1nc(-c2ccc3c(c2)CCN(CCC2CCC(NC(=O)/C=C/c4ccc(F)cc4)CC2)CC3)no1 (centres undefined),outcome,[6],inactive
same,AC50,[1],0.265 µM (active)
NC(=O)Cn1c(=O)cc(CCN2CCN(c3nccc4sccc34)CC2)c2ccc(F)cc21,AC50,Adra2b (gene 24174),0.131 µM (active)
same,AC50,[7],1.38 µM (active)
same,AC50,[8],1.45 µM (active)
same,outcome,[1],inactive
same,AC50,[9],1.77 µM (active)
Nc1ccc(S(=O)(=O)c2ccc(N)cc2)cc1,outcome,[7],inactive
Cc1cccc(Nc2cc(Cl)nc(SCC(=O)O)n2)c1C,AC50,[10],2.85 µM (active)
same,AC50,[9],6.49 µM (active)
CC(C)(C)c1cc(O)c(C(C)(C)C)cc1O,AC50,[3],3.63 µM (active)
same,outcome,[11],inactive
CN1CCN(Cc2cc(-c3ccc4[nH]c(=O)oc4c3)co2)[C@@H](c2ccc(F)cc2)C1,AC50,Adra2b (gene 24174),15.8 µM (active)
same,AC50,[12],22 µM (active)
same,outcome,[7],inactive
same,AC50,[4],15 µM (active)
same,AC50,[1],7.72 µM (active)
CC1(C)CC(N=C=O)CC(C)(CN=C=O)C1 (centres undefined),outcome,[13],inactive
CC(C)c1ccc(C(=O)N=C(N)N)cc1S(C)(=O)=O,AC50,[8],5.07 µM (active)
same,AC50,[1],34 µM (active)
same,AC50,[9],12.3 µM (active)
CNC(=O)[C@H]1O[C@@H](n2cnc3c(NCc4cc(Cl)ccc4OCc4cc(C)no4)ncnc32)[C@H](O)[C@@H]1N,outcome,Adra2b (gene 24174),inactive
same,AC50,[3],37.9 µM (active)
CCOC(=O)C(C)(C)Oc1ccc(Cl)cc1,outcome,[12],inactive
same,outcome,[6],inactive
Nc1ccccc1N,outcome,[12],inactive
same,outcome,[9],inactive
COc1cc(S(=O)(=O)O)c(C)cc1N=Nc1c(O)ccc2cc(S(=O)(=O)O)ccc12,AC50,[12],25 µM (active)
same,AC50,[14],32.8 µM (active)
COCCOC[C@H](CC1(C(=O)NC2CCC(C(=O)O)CC2)CCCC1)C(=O)Oc1ccc2c(c1)CCC2 (some centres undefined),AC50,[3],5.45 µM (active)
same,outcome,[8],inactive
same,outcome,[15],inactive
O=C(N[C@@H](Cc1ccccc1)[C@@H](O)C(=O)N1C[C@@H](O)[C@@H](O)C1)c1cc2cc(Cl)ccc2[nH]1,AC50,[7],19.4 µM (active)
same,AC50,[8],25 µM (active)
same,outcome,[1],inactive
Oc1ccc2c(c1)OC[C@@H](N1CCC(O)(c3ccc(F)cc3)CC1)[C@H]2O,outcome,[7],inactive
same,outcome,[8],inactive
same,outcome,[1],inactive
same,outcome,[14],inactive
same,outcome,[2],inactive
same,outcome,[11],inactive
CNCc1cc(F)ccc1Oc1ccc(Cl)c(Cl)c1,AC50,Adra2b (gene 24174),8.41 µM (active)
same,AC50,[7],25 µM (active)
same,AC50,[6],28.5 µM (active)
same,outcome,[14],inactive
Cc1nc(C)nc(N2C[C@@H](C)N(c3ccnc([C@@H](C)O)n3)[C@@H](C)C2)n1,outcome,Adra2b (gene 24174),inactive
COc1ccc(S(=O)(=O)N2C(=O)[C@@](c3ccccc3OC)(N3C[C@H](O)C[C@H]3C(=O)N(C)C)c3cc(Cl)ccc32)c(OC)c1,outcome,[13],inactive
same,AC50,[12],11.3 µM (active)
same,outcome,[10],inactive
same,AC50,[1],39.6 µM (active)
same,AC50,[16],10.4 µM (active)
Cc1cc(NC(=O)C(=O)O)cc(C)c1Oc1ccc(O)c2c1CCC2,outcome,[8],inactive
CCCc1cc(=O)[nH]c(=S)[nH]1,outcome,NCBI gene 24521,inactive
CCCCc1ccc2c(n1)[C@@H](c1ccc(OC)cc1C[C@H](C)C(=O)O)[C@H](C(=O)O)[C@H]2c1ccc2c(c1)OCO2,AC50,[17],27.5 µM (active)
Nc1nc(N)c2nc(CNc3ccc(C(=O)N[C@@H](CCC(=O)O)C(=O)O)cc3)cnc2n1,outcome,[18],inactive
CCCCCCCCCCCCCO,outcome,[11],inactive
